Bead autofluor – compound fluorescence in toxin protease inhibitor counterscreen; compound autofluorescence counterscreen, microsphere flow cytometry; hits give high values; fluorescence intensity (no concentration beside the values); actives 3.1% (n = 360,000); in the data active means fluorescence intensity above about 16000; inconclusive means no clear call, values can overlap the other calls
BoNT-F LC inh – blocks Botulinum neurotoxin F light chain protease; Multiplex microsphere protease cleavage assay, flow cytometry; inhibition, % at 10 µM; actives 0.22% (n = 360,000); AID 588497; in the data active means inhibition above about 35%, passing the limit was not always enough; inconclusive means no clear call, values can overlap the other calls; further: plate controls were buffer without enzyme for full effect and enzyme alone for no effect
MazF activator – increases E. coli MazEF RNase cleavage of RNA; FAM/BHQ RNA-DNA oligo cleavage fluorescence, 5 h; activation, % at 20 µM; actives 0.32% (n = 350,000); in the data active means activation above about 50%
Anthrax LF inh2 – anthrax lethal factor protease inhibition. AID 588501. inhibition, % at 10 µM. P15917. multiplex microsphere protease cleavage assay, LF. actives 0.12% (n = 360,000); further: plate controls were buffer without enzyme for full effect and enzyme alone for no effect
Target sequence (P15917 whole entry, looked up): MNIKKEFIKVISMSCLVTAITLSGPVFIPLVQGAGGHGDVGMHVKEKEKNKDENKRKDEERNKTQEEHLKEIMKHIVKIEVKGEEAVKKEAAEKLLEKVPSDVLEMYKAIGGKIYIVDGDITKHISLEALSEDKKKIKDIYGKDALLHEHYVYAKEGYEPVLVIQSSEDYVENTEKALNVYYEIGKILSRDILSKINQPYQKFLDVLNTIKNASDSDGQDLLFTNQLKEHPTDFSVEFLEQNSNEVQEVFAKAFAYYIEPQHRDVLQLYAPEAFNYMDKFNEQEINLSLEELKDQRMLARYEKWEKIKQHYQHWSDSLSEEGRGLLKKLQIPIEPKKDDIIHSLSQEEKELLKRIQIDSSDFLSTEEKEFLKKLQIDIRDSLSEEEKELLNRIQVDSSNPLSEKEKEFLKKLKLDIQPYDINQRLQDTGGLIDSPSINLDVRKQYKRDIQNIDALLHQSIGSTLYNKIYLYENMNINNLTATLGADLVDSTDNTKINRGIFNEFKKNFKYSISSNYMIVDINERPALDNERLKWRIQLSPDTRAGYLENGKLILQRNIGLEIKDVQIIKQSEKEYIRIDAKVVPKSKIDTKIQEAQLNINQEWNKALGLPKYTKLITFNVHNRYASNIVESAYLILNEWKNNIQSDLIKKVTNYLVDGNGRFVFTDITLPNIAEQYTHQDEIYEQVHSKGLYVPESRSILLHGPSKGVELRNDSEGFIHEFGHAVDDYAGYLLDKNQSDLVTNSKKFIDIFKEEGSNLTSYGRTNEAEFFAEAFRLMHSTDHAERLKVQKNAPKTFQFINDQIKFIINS
BoNT-A LC inh2 – BoNT A light chain protease inhibition; AID 588499; actives 0.17% (n = 360,000); multiplex microsphere protease substrate cleavage, flow cytometry; inhibition, % at 10 µM; further: plate controls were buffer without enzyme for full effect and enzyme alone for no effect
Active calls of the source: *; ? = inconclusive; . = not tested or not shown. Rows were chosen to be rich in hits. Some 3.7% of all compounds tested hit in one or more screens of this group. Unless noted, no stated cut-off is given here; in the data, active means inhibition above about 30%; inconclusive means no clear call, values can overlap the other calls; inactive means below that.

SMILES | Bead autofluor | BoNT-F LC inh | MazF activator | Anthrax LF inh2 | BoNT-A LC inh2
O=C(O)c1ccc2c(c1)C(c1ccccc1)OC2=O (stereo not given) | 16408* | 16 | 2 | -13 | 12
COC(=O)c1ccccc1NC(=O)c1cc(-c2ccco2)on1 | 4529 | -2 | -5 | 0 | 0
CC1(Oc2ccc(-n3ccnc3)cc2)CCN(Cc2cccn2-c2nccs2)C1 (stereo not given) | 3794 | 3 | . | 9 | 0
NC(=O)CSc1nnc2n(N)c(=O)c3ccccc3n12 | 3156 | 7 | 3 | -4 | -1
COc1ccc2[nH]c(=O)c(CN(C(=O)c3cccnc3)c3cc(C)ccc3C)cc2c1 | 18114* | -82 | 1 | -22 | -17
O=C(NC(=S)NCCN1CCOCC1)c1ccc(Cl)cc1 | 2220 | 54* | 5 | 1 | 6
Cc1ccc(S(=O)(=O)N2CCN(CC(=O)Nc3ccccc3Cl)CC2)cc1 | 8525 | 1 | -1 | 8 | 2
CCCCNC(=O)CN1CCC2(O)CCCCC2C1c1ccccc1OC (stereo not given) | 3334 | -6 | 1 | 2 | 0
Cc1nc2c(n1O)CCC/C2=N\O | 3266 | 4 | 1 | -2 | 0
CC(C)Cc1cc(C(=O)N(C)C2CCCN(Cc3ccccc3F)C2)n(C)n1 (stereo not given) | 4519 | 1 | -4 | 1 | 1
CCOCCCNC(=O)c1ccc(N2CCCC2)c(NS(=O)(=O)c2ccc(C)cc2)c1 | 4213 | -3 | 1 | -6 | -1
O=C(CSc1nnc(-c2cnccn2)n1Cc1ccco1)c1ccccc1 | 17135* | -6 | 9 | -4 | -2
CCN(CC)S(=O)(=O)c1ccc(C(=O)Nc2c3c(nn2C(C)(C)C)CS(=O)(=O)C3)cc1 | 23143* | 0 | 4 | -1 | 0
CCOC(=O)Cc1[nH]nc2c1C(c1cccc(OC)c1OC)C(C#N)=C(N)O2 (stereo not given) | 4690 | 15 | 3 | 2 | 0
CC(=O)C(Sc1nn(C)c(=S)s1)C(=O)Nc1ccccc1 (stereo not given) | 23581* | 0 | 4 | -3 | 0
CC(C)(C)c1ccc(S(=O)(=O)NC(=O)C2(C)CCN2C(=O)Cc2cccs2)cc1 (stereo not given) | 3663 | -7 | . | -7 | 0
CC12CN3CC(C)(CN(C1)C3c1ccc(Br)cc1)C2 (stereo not given) | 22475* | 2 | -1 | 0 | 1
CCN(CC)c1ccc(/C=N/Nc2ccc(C)cc2)c(O)c1 | 2438 | -12 | 6 | -3 | 1
CCC(C(=O)N1CCN(c2ncccn2)CC1)c1ccccc1 (stereo not given) | 3842 | 6 | 7 | 2 | 1
O=[N+]([O-])c1ccccc1C(=Nc1ccccc1)c1c(O)cc(O)cc1O | 3381 | 4 | 3 | -11 | 0
Cc1cccc(COc2ccccc2C(=O)NC2CCC(O)CC2)c1 (stereo not given) | 5075 | -4 | 7 | 0 | 4
CN(C)C(CNC(=O)c1ccc(NS(=O)(=O)c2ccc(F)cc2)cc1)c1ccco1 (stereo not given) | 36456* | -186 | 9 | -27 | -128
O=C(NC1CCCCC1)c1nc(C2CCNCC2)oc1-c1ccccc1 | 6118 | -15 | . | 3 | -1
Cc1ccc(-c2nnc3n2CCCCC3)cc1 | 2297 | -9 | -4 | -2 | -1
Cc1c(Cl)cccc1NC(=O)CN1CCC(C(O)(c2ccccc2)c2ccccc2)CC1 | 21085* | -7 | -9 | 1 | -4
SMILES | Bead autofluor | BoNT-F LC inh | MazF activator | Anthrax LF inh2 | BoNT-A LC inh2
c1ccc(-n2ncc3c(NCCCN4CCOCC4)ncnc32)cc1 | 18090* | -10 | 4 | -2 | -5
O=[N+]([O-])c1ccc(Nc2ccccc2)c2nonc12 | 4715 | 11 | 11 | 5 | 6
Cc1cc(C(=O)NNC(=S)NCc2ccccc2)no1 | 6081 | 0 | 1 | 1 | 0
CCOC(=O)N1CCC(NC(=O)c2cc(C)c3c(C)nn(-c4ccccc4)c3n2)CC1 | 19067* | 7 | 4 | -8 | 4
Cc1csc2ncc(C(=O)N3CCCc4ccccc43)c(=O)n12 | 5816 | 0 | 9 | -6 | 0
Cc1ccc(CSCCNC(=O)c2ccc(Cl)c(S(=O)(=O)N3CCOCC3)c2)cc1 | 20110* | -2 | 4 | -2 | 1
CCOC(=O)c1c(NC(C)=O)sc2c(O)cccc12 | 21384* | -6 | 3 | 0 | -5
Cc1ccc(OCc2nnc(SCC(=O)Nc3cc(C)on3)n2C)cc1 | 21396* | 2 | -2 | -6 | 2
Cc1ccc2cccc(OC(=O)N3CCCC3)c2n1 | 22325* | -10 | -8 | 2 | -9
COC(=O)c1ccccc1NC(=O)N1c2ccccc2CC1C (stereo not given) | 20425* | 2 | 7 | -3 | ?
COc1ccc(S(=O)(=O)N2CC=C(C(=O)NC3CCCC3)CC2)cc1 | 5716 | -4 | 9 | -2 | -1
COc1ccc(C(=O)Nn2cc3c(c2-c2ccccc2)c(=O)n(C)c(=O)n3C)cc1 | 20615* | 1 | -4 | -1 | 0
O=C(O)c1oc2ccccc2c1-n1cccc1 | 16703* | -2 | 1 | -4 | -2
CCOC(=O)Cn1c(-c2ccccn2)nc2ccccc21 | 2364 | 1 | 1 | -2 | 0
Cc1noc(C)c1S(=O)(=O)N(C)C[C@H]1OCc2cn(nn2)CCCC(=O)N([C@H](C)CO)C[C@@H]1C | 4293 | -11 | 7 | -8 | -1
COc1ccccc1-n1c(SCC(N)=O)nnc1-c1ccc(S(=O)(=O)N2CCCCC2)cc1 | 22234* | 4 | 7 | 0 | 0
CCCCSc1nnc2c(n1)[nH]c1ccccc12 | 21409* | 2 | -2 | 1 | -1
Cc1ccc(NC(CC(=O)c2ccccc2)C(=O)O)cc1Cl (stereo not given) | 4785 | 3 | 9 | 0 | 1
CCCNC(=O)c1cc(OC)c(OC)cc1[N+](=O)[O-] | 24245* | 1 | 7 | 1 | ?
CCOC(=O)C1(C)CCCN(C(=O)c2cccs2)C1 (stereo not given) | 3361 | -1 | . | 3 | 0
Cc1ccccc1-c1ccc(C(=O)NCc2ccccc2)o1 | 3818 | 2 | -2 | -12 | 0
COc1ccc(N2CCN(C(=O)CSc3nnc4c(C)cc5ccc(C)c(C)c5n34)CC2)cc1 | 21530* | -6 | 7 | -2 | -6
O=C(CCSCc1ccccc1Cl)N1CCN(c2cccc(Cl)c2)CC1 | 22753* | 0 | -2 | -7 | 0
Cc1ccc(S(=O)(=O)CC2CSc3nc(N)cc(=O)n32)cc1 (stereo not given) | 21227* | 2 | 3 | -1 | ?
COc1cc(OC)cc(C(=O)NN2CCCCC2)c1 | 25088* | -6 | 3 | -1 | -4
COc1ccc(N(CC(=O)Nc2ccc(C)cn2)S(=O)(=O)c2c(C)noc2C)cc1 | 17199* | -6 | -8 | -2 | -3
